Bioassay records from PubChem BioAssay.
This is one part of a sample in which hits are shown more often than they occur.
Sm TGR inh: qHTS Assay for the Inhibitors of Schistosoma Mansoni Peroxiredoxins; Potency, µM (top dose mostly 114 µM), without a hit: top-dose activity change, negative = inhibition, usual class: inhibitors; purified TGR, DTNB reduction, TNB absorbance 405 nm; 360,000 compounds, 3% hits; note: potency is the fitted concentration of half-maximal effect; % is set by controls: 0 for no effect and ±100 for the full control effect; nearly all actives have a fitted effect of over 60% in size
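Kinetic colorimetric format: TGR-catalysed, NADPH-driven DTNB reduction monitored via TNB absorbance. Enzyme dispensed at 20 nM; compound exposure 15 min at room temperature before reaction start.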
TbPYK inhibitor: qHTS of Trypanosoma Brucei Inhibitors; pyruvate kinase (Trypanosoma brucei), Q57TT1; TbPYK enzyme, Kinase-Glo Plus ATP luminescence, 45 min; Potency, µM (series often up to 76.8 µM), for inactives: at the top dose activity, negative = inhibition, actives largely listed as inhibitors; 410,000 compounds, 0.12% hits; AID 624173, 2012; note: potency is the fitted concentration of half-maximal effect; % is set by controls: 0 for no effect and ±100 for the full control effect; nearly all actives have a fitted effect of over 50% in size
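TbPYK + substrate in 50 mM TEA pH 7.2, 100 mM KCl, 10 mM MgCl2, 0.05% BSA, 0.01% Tween-20; cpd pinned; ADP 130 uM final; 45 min RT; Kinase-Glo Plus 10 min; luminescence endpoint.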
Cycloheximide cs: Cycloheximide Counterscreen for Small Molecule Inhibitors of Shiga Toxin. AID 2314, 2010. max response, %. cell reporter, cycloheximide protein synthesis inhibition counterscreen. 300,000 compounds, 12% hits; in the data active = max response mostly above about 13%, no sharp cut-off; inactive = mostly below about 14%; note: read at 38.3 µM for the half of the compounds with a filed dose; 0% is about no effect
Shiga toxin inh: A qHTS for Small Molecule Inhibitors of Shiga Toxin; 290,000 compounds, 9.2% hits; inhibition, % at 38.7 µM; Vero cells, Shiga toxin protein synthesis inhibition reporter; in the data active = inhibition mostly above about 28%, no sharp cut-off; inactive = mostly below about 43%; note: 0% is about no effect
Giardia FBPA inh: qHTS Assay for Inhibitors of Fructose-1,6-bisphosphate Aldolase from Giardia Lamblia. Potency, µM (top dose mostly 59.6 µM), inactives show at the highest dose activity, negative = inhibition, usual class: inhibitors. A8B2U2. 290,000 compounds, 0.71% hits. purified Giardia FBPA; note: potency is the fitted concentration of half-maximal effect; % is set by controls: 0 for no effect and ±100 for the full control effect; nearly all actives have a fitted effect of over 55% in size
Target sequence (A8B2U2 whole entry, looked up): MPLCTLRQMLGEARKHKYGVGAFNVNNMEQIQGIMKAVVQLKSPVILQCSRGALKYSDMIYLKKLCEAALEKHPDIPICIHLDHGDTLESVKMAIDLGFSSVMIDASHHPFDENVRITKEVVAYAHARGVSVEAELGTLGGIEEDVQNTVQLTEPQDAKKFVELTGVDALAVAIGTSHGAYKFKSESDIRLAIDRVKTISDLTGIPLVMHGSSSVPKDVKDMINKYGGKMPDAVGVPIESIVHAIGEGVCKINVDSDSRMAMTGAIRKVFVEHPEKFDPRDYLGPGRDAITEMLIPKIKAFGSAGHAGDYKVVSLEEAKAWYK
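40 nM FBPA preincubated 10 min at RT with compound (up to 57.5 uM final), then substrate plus GAPDH/TPI/NAD/arsenate coupling and diaphorase/resazurin added. Fluorescence read after 20 min at RT, 525/598 nm.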
LmPK inh: qHTS Assay for Inhibitors of Leishmania Mexicana Pyruvate Kinase (LmPK). Q27686. purified LmPK, Kinase-Glo ATP luminescence, 1 h. Potency, µM (series often up to 57.5 µM), for the others: at the highest dose activity change, negative = inhibition, usual class: inhibitors. 290,000 compounds, 0.37% hits; note: potency is the fitted concentration of half-maximal effect; % is set by controls: 0 for no effect and ±100 for the full control effect
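ATP generated from ADP (0.1 mM) and PEP (0.5 mM) by 0.1 nM LmPK over 1 h at room temperature (pH 7.2 imidazole buffer) was detected by coupled luciferase luminescence. Values were normalized to uninhibited and no-enzyme wells.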
Starred values were filed as active, the others as inactive; ? = inconclusive; / = no result shown; [ ] = dose if it differs, or a comment. Unless noted, calls come from the whole dose curve; as a rule, active = well fitted curve in the direction sought with a large enough effect; inconclusive = small, poorly fitted or top-dose-only effect, or another doubt; inactive = no such curve, though single readings can be large; an effect the other way counts as inactive or inconclusive.

SMILES | Sm TGR inh | TbPYK inhibitor | Cycloheximide cs | Shiga toxin inh | Giardia FBPA inh | LmPK inh
O=C(CN1CCN(CC(=O)Nc2ccccn2)CC1)Nc1ccccn1 | -20.6% | -3.9% | -3.0 | -10.2 | -0.2% | 0.4%
Cc1ccc(NC(=O)CCS(=O)(=O)c2cccc3nonc23)c(C)c1 | 0.9% | 0.7% | / | / | / | /
Cc1ccccc1C(=O)Nc1nnc(SCC(=O)NCc2ccco2)s1 | ? | -5.4% | 20.8* | 71.9* | / | -1.8%
CCC1=NN(C(=O)c2ccc(Cl)cc2)C(O)(c2ccc(C)cc2)C1 (configuration not stated) | 0.3% | -4.8% | 18.3* | 45.1* | 14.9% | -5.9%
O=C(N=Nc1c(O)[nH]c2ccccc12)c1ccc2c(c1)OCO2 | 1.2% | -2.5% | 26.7* | 33.3 | 1.9% | -28.1%
Cc1ccnc(NC(=O)c2cc(S(=O)(=O)NCc3ccccc3)ccc2C)c1 | -1.7% | 3.8% | / | / | / | /
COc1ccc(-c2csc(-c3cccs3)n2)c(OC)c1 | -5.4% | 0.5% | 33.7* | 69.8* | -6.2% | -8.8%
O=C(COC(=O)c1ccc(NS(=O)(=O)c2cccs2)cc1)NCc1ccco1 | 11.2µM* | 4.4% | -3.1 | -1.0 | -16.7% | 1.9%
CCCn1c(N2CCN(C(=O)Nc3ccc(Cl)cc3)CC2)nc2ccccc21 | 3.5% | 7.1% | -1.7 | 12.5 | 0.8% | 1.5%
c1coc(-c2nnc(SCc3nc4ccccc4[nH]3)o2)c1 | ? | -5.6% | 7.8 | 18.4 | -26.0% | -0.8%
CCNC(=O)C1CCCN(Cc2ccc(C)c3ccccc23)CC1 (configuration not stated) | / | 1.2% | / | / | / | /
CCn1nnc(NC(=O)c2ccccc2Br)n1 | 8.2% | -5.3% | 27.4* | 70.8* | 6.8% | -6.9%
Oc1ccccc1/C=N/NC(=S)NC1CC2C=CC1C2 (configuration not stated) | 4.1% | -20.9% | 35.4* | 56.8* | 15.5% | 2.4%
CC(Oc1ccccc1)C(=O)Nc1ccccc1C(=O)OCc1cc(=O)n2nc(C3CC3)sc2n1 (configuration not stated) | -5.0% | 0.3% | / | / | / | /
Cc1ccc(CSc2nnc(-c3ccco3)o2)cc1 | -22.5% | -7.6% | 33.2* | 107.3* | 6.8% | 0.8%
Oc1cccc(C2c3[nH]c4ccccc4c3CCN2Cc2ccoc2)c1 (configuration not stated) | 17.8µM* | -5.1% | -1.9 | -16.1 | -6.8% | 1.8%
COc1cnn(-c2ccc(C)cc2)c(=O)c1SCc1ccccc1 | 1.6% | -15.1% | 38.5* | 84.4* | 3.2% | -0.3%
COc1ccc(C2(C(=O)NCc3ccco3)CCCC2)cc1OC | 44.7µM* | -5.8% | -2.2 | -23.3 | 0.3% | 6.8%
CCOc1nc(NC(=O)NS(=O)(=O)c2ccccc2F)nc(-c2ccccc2)n1 | 1.0% | -2.6% | 21.2 | 53.3* | 3.6% | -1.4%[11.5 µM]
CCCC[C@@H]1CN2[C@H](c3ccc(Br)cc3)[C@H](C)CC[C@H]2C(=O)O1 | / | / | / | / | -1.0%[12.9 µM] | /
O=C(CN1C(=O)CCC1=O)Nc1nc2c(F)cc(F)cc2s1 | / | 1.8% | / | / | / | /
CSc1ccccc1C(=O)C1CCCN(C(=O)CCc2cccnc2)C1 (configuration not stated) | 3.9% | -3.8% | 24.3* | 50.1 | 3.0% | -4.0%
Cn1c(NC(=O)c2cccc(Cn3cc(Cl)cn3)c2)nc2ccccc21 | -2.8% | 1.6% | 69.2* | 194.9* | 15.5% | -4.7%
CCOc1ccc(C(c2c(O)nc(SC)n(C)c2=O)c2c(O)nc(SC)n(C)c2=O)cc1 | 15.8µM* | ? | -2.2 | 3.4 | 10.8% | 5.2%
C[C@H](NCCc1ccc(O)cc1)[C@@H](O)c1ccc(O)cc1 | / | 2.1% | / | / | -1.1%[21.7 µM] | /
SMILES | Sm TGR inh | TbPYK inhibitor | Cycloheximide cs | Shiga toxin inh | Giardia FBPA inh | LmPK inh
COc1ccccc1-n1c(CCn2nc(C)c(Br)c2C)n[nH]c1=S | -14.6% | 3.55µM* | -1.3 | -1.8 | -13.3% | ?
CC(=O)Nc1ccc(C(=O)OCc2ccc(Cl)cc2)cc1 | 7.9% | -11.3% | -2.6 | 28.0 | 1.2% | 4.3%
COc1cccc(/C=C/c2nc3c(cnn3-c3ccccc3)c(=O)[nH]2)c1 | -15.1% | 3.2% | 15.0* | 37.1 | 4.4% | -1.5%
Cc1ccc(NC(=O)Nn2cnnc2)cc1Cl | 11.7% | 0.0% | -1.1 | -2.7 | / | -0.8%
CC1(CC(=O)Nc2ccccc2)NC(=S)N(c2ccccc2)N1 (configuration not stated) | -22.1% | -14.1% | 23.6* | 43.8* | ? | -14.0%
O=C(/C=C/c1ccccc1)N1CCC(Cc2ccccc2)CC1 | 2.2% | -5.0% | 30.5 | 40.6 | 4.5% | -2.7%
COc1cccc(/C=N/NC(=O)c2[nH]c(C)c(C(=O)N/N=C/c3cccc(OC)c3)c2C)c1 | 1.1% | -5.5% | 13.6 | 72.7* | -4.4% | 1.2%
CN(C)c1cccc(C(=O)OCC(=O)NCc2ccco2)c1 | -30.0% | 1.1% | 18.7* | 17.6 | -1.4% | 2.0%
CC1(C(=O)NCc2ccc3c(c2)OCO3)CCN1C(=O)C1(c2ccc(Cl)cc2)CC1 (configuration not stated) | / | -13.1% | / | / | / | /
N/C(=N\OC(=O)Cc1ccc(Cl)cc1)c1cccnc1 | -0.3% | 10.6% | 15.2* | -23.1 | 3.4% | -1.4%
O=C(N/N=C/C(Br)=C\c1ccccc1)c1n[nH]c2c1CCC2 | ? | -1.5% | 64.2* | 110.7* | -3.6% | -8.9%
CN(C(=O)CC1C(=O)NCCN1Cc1ccoc1)C1CCOCC1 (configuration not stated) | -18.0% | -3.3% | -1.8 | -6.6 | 2.6% | 3.1%
COC(=O)c1ccc(CNCC(=O)Nc2ccc(C(=O)OC)cc2)cc1 | 3.7% | 3.9% | 4.2 | -10.9 | 2.2% | -0.4%
Cc1ccc2nc3sc(C(=O)Nc4ccc(N5CCOCC5)cc4)c(N)c3cc2c1 | 2.5% | / | 23.8* | 54.2 | -2.4% | -8.8%
CC1=C(C(=O)N(C)C)CC(CC(=O)NCc2cccc3ccccc23)C(=O)N1CCC1=CCCCC1 (configuration not stated) | / | 6.9% | / | / | / | /
CCOC(=O)C1CCN(S(=O)(=O)c2cccc3nonc23)CC1 | -0.3% | 3.9% | -2.8 | 15.3 | 0.9% | -12.4%
c1ccc(-c2ccn3nnnc3n2)cc1 | ? | -3.2% | 35.9* | 74.5* | -1.2% | 2.3%
CC(C)CC1NC(=O)N(CC(=O)Nc2ccc3c(c2)OCCO3)C1=O (configuration not stated) | 3.3% | -1.3% | / | / | / | /
CC(=O)Nc1ccc(NC(=O)N2CCOCC2)cc1 | / | 3.5% | / | / | / | /
Cc1ccc(CNC(=O)C2CCN(C(=O)Nc3ccccc3)CC2)cc1 | 2.1% | -10.1% | 7.8 | 8.8 | -3.3% | -7.0%
CC1=C(C(=O)NCc2cccc(F)c2)C2(CCCCC2)OC1=O | -13.9% | 8.4% | / | / | / | /
COc1cccc(-c2noc(COc3ccccc3Cl)n2)c1 | 13.0% | -4.5% | / | / | / | /
